Measurements reported in PubChem BioAssay (Tox21).
“And” between values parts separate entries of the source, which are not always exact repeats. Equal values may be shown once. Results filed as inconclusive are left out. The source made the active and inactive calls. Unless noted, calls follow the shape of the dose curve; as a rule, active = well fitted curve in the direction sought with a large enough effect in the repeat runs; inconclusive = weak or mixed curves; inactive = no such curve, though single readings can be large; an effect the other way counts as inactive or inconclusive.

What was measured:
[1] = qHTS assay to identify small molecule agonists of the estrogen receptor alpha (ER-alpha) signaling pathway in the presence of an antagonist - cell viability counter screen (AID 1259386);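 also: cells exposed to compounds for 22 h at 37 °C before the viability read; nearly all actives have a fitted effect of over 30% in size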; also: potency is read from the fitted curve at half-maximal effect
How it was run: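 Read-out: CellTiter-Fluor fluorescence after 1hr reagent incubation, measured in the same wells as the luciferase readout. VM7Luc4E2 cells were exposed to 15 compound concentrations with 10.0nM ICI-182,780 for 22hr at 37C.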

[2] = qHTS assay to identify small molecule antagonists of the progesterone receptor (PR) signaling pathway - cell viability counter screen (AID 1346798); also: nearly all actives have a fitted effect of over 50% in size; also: potency is read from the fitted curve at half-maximal effect
How it was run: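 PR-UAS-bla HEK293T cells in medium with 2% charcoal-stripped FBS were treated with compounds plus R5020 for 16 hr at 37C. Cell viability was then read by CellTiter-Glo luminescence after 30 min at room temperature in the same wells.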

[3] = qHTS assay to identify small molecule agonists of the progesterone receptor (PR) signaling pathway - cell viability counter screen (AID 1346799; calls by dose curve; also: nearly all actives have a fitted effect of over 45% in size; also: potency is read from the fitted curve at half-maximal effect)
How it was run: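 PR-UAS-bla HEK293T cells, 3,000 per well in medium with 2% charcoal-stripped FBS, were preincubated 6 hr at 37C, then exposed to compounds for 16 hr; viability was read as CellTiter-Glo luminescence after 30 min at room temperature.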

[4] = qHTS assay to identify small molecule antagonists of the TGF-beta/Smad signaling pathway - cell viability counter screen (AID 1346824); also: nearly all actives have a fitted effect of over 50% in size; also: potency is read from the fitted curve at half-maximal effect
How it was run: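 Cytotoxicity counter-screen run in the same wells as the beta-lactamase Smad reporter read: CellTiter-Glo luminescence after 30 min at room temperature. HEK 293T SBE-bla cells had 5 hr compound exposure at 37 C with TGF-beta1 (0.25 ng/mL stock).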

[5] = qHTS assay to identify small molecule agonists of the TGF-beta/Smad signaling pathway - cell viability counter screen (AID 1346829); also: nearly all actives have a fitted effect of over 45% in size; also: potency is read from the fitted curve at half-maximal effect
How it was run: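 Luminescence from CellTiter-Glo, read after a 30 min room-temperature incubation, gives cell viability of SBE-bla HEK 293T cells treated 5 hr with compounds at 37 C.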

[6] = qHTS assay to identify small molecule agonists of the TGF-beta/Smad signaling pathway (AID 1346859; active = well fitted activation curve with a large enough effect in the signal ratio in the repeat runs, not every such curve was filed as active; the % refers to the signal ratio; also: series mostly up to about 77 µM)
How it was run: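 HEK 293T cells stably carrying a beta-lactamase reporter driven by the Smad binding element were seeded overnight, exposed to DMSO-dissolved compounds for 5 hr at 37 C, 5% CO2, then loaded with FRET substrate for 2 hr at room temperature.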

[7] = target: Thyrotropin-releasing hormone receptor (Homo sapiens) (UniProt P34981); assay: qHTS assay to identify small molecule antagonists of the thyrotropin-releasing hormone receptor (TRHR) signaling pathway (AID 1346877; active = well fitted inhibition curve with a large enough effect in the repeat runs, not every such curve was filed as active; also: series mostly up to about 51 µM)
How it was run: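 HEK293/TRHR cells, 18 h, 37 °C; Ca2+ dye 2 h; cpd 5 min RT; TRH 1 nM final; fluorescence read 3 min, 1 s intervals; 15 concs, triplicate.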

[8] = target: Thyrotropin-releasing hormone receptor (Homo sapiens) (UniProt P34981); assay: qHTS assay to identify small molecule agonists of the thyrotropin-releasing hormone receptor (TRHR) signaling pathway (AID 1346891; calls by dose curve; also: series mostly up to about 58 µM)
How it was run: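 TRHR-expressing HEK293 cells were plated 18 h at 37 °C/5% CO2, loaded with calcium dye 2 h at 37 °C, then given compound in DMSO; fluorescence was read kinetically for 3 min at 1 s intervals.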

[9] = target: Progesterone receptor (Homo sapiens) (UniProt P06401); assay: qHTS assay to identify small molecule agonists of the progesterone receptor (PR) signaling pathway (AID 1346784; calls by dose curve; also: nearly all actives have a fitted effect of over 30% in size; also: potency is read from the fitted curve at half-maximal effect)
How it was run: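 PR-UAS-bla HEK 293T cells carrying a UAS-driven beta-lactamase reporter were seeded in medium with 2% charcoal-stripped FBS, preincubated 6 hr at 37C, then exposed to compounds in DMSO for 16 hr; agonism was read by LiveBLAzer B/G FRET fluorescence.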

[10] = target: Progesterone receptor (Homo sapiens) (UniProt P06401); assay: qHTS assay to identify small molecule antagonists of the progesterone receptor (PR) signaling pathway (AID 1346795; active = well fitted inhibition curve with a large enough effect in the signal ratio in the repeat runs, not every such curve was filed as active; the % refers to the signal ratio; also: potency is read from the fitted curve at half-maximal effect)
How it was run: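 PR-UAS-bla HEK293T cells carrying a UAS-driven beta-lactamase reporter were plated in medium with 2% charcoal-stripped FBS and rested 6 hr at 37C. Compounds were added with 1 nM R5020 (final) for 16 hr, then FRET substrate loaded 2 hr at room temperature.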

Measured: Potency

Progesterone receptor (Homo sapiens), sequence (P06401 whole entry, looked up): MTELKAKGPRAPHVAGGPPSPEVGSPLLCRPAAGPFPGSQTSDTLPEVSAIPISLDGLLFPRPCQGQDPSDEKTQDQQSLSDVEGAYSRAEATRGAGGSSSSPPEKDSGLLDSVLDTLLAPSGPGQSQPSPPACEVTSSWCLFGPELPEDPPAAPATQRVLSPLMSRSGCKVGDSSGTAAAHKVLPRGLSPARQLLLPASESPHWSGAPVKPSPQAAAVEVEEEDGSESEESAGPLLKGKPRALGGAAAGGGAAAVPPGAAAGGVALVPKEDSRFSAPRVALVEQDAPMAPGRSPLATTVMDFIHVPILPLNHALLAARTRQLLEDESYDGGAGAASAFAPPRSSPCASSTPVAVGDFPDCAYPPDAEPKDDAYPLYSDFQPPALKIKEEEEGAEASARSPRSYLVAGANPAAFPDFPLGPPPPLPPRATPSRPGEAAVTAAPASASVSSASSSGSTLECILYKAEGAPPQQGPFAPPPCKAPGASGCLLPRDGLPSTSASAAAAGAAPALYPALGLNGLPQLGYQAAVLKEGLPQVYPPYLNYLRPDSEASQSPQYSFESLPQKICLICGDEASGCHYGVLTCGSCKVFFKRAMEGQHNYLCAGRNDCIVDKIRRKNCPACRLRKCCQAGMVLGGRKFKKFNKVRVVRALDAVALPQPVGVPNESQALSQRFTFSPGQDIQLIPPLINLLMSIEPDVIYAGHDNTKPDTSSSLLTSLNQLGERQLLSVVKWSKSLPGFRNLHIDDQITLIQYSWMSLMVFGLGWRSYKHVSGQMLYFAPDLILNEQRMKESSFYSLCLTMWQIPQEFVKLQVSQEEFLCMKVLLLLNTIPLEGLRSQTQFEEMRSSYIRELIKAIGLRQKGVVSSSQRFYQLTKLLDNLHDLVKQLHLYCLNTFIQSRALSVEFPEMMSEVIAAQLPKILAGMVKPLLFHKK
Thyrotropin-releasing hormone receptor (Homo sapiens), sequence (P34981 whole entry, looked up): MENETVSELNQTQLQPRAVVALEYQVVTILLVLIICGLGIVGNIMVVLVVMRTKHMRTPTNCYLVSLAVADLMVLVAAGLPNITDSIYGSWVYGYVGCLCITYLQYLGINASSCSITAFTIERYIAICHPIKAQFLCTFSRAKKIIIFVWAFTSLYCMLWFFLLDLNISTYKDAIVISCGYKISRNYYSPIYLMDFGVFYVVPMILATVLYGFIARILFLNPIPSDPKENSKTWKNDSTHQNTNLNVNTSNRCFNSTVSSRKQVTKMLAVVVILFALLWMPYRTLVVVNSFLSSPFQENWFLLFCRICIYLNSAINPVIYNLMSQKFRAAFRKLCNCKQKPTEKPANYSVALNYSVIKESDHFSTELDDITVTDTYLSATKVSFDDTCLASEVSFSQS

CCNC(=O)NC(=O)/C(C#N)=N/OC
not listed: [9] | [10]
inactive: all other assays above

C1CS1
not listed: [1]
inactive: all other assays above

CC(Oc1cc(Cl)c(Cl)cc1Cl)C(=O)O (stereo not drawn)
active: [3] 48.7 µM
not listed: [9]
inactive: all other assays above

FC(F)OC(F)(F)C(F)Cl (stereo not drawn)
not listed: [1]
inactive: all other assays above

COc1cc(CC(C)N)c(OC)cc1Br (stereo not drawn)
not listed: [2] | [10]
inactive: all other assays above

C=CCOC(=O)C(C)(C)OC(=O)c1cc(-n2c(=O)cc(C(F)(F)F)n(C)c2=O)ccc1Cl
not listed: [9] | [10]
inactive: all other assays above

O=S(=O)(c1ccccc1)c1ccccc1
not listed: [2] | [10]
inactive: all other assays above

C[CH2][Hg][S]c1ccccc1C(=O)O
inactive: [5]
active: [1] 13.7 µM and 21.1 µM | [10] 1.54 µM and 3.35 µM | [2] 2.73 µM and 6.68 µM | [3] 1.93 µM and 6.68 µM | [4] 43.6 µM and 19 µM

CON(C)C(=O)Nc1ccc(Cl)cc1
inactive: [1] | [9] | [3] | [4] | [5] | [6]

OCCSSCCO
not listed: [2] | [10]
inactive: all other assays above

O=P(OCC(Br)CBr)(OCC(Br)CBr)OCC(Br)CBr (stereo not drawn)
active: [10] 5.8 µM
not listed: [1]
inactive: all other assays above

CN(C)c1ccc(N=O)cc1
active: [1] 68.8 µM and 61.1 µM | [2] 38.7 µM and 48.6 µM
not listed: [9] | [10]
inactive: all other assays above

CCOC(=O)c1cn2nc(OP(=S)(OCC)OCC)cc2nc1C
inactive: [1] | [9] | [4] | [5]

CCCN(CCOc1c(Cl)cc(Cl)cc1Cl)C(=O)n1ccnc1
inactive: [1] | [9] | [4] | [5] | [6]
active: [2] 78.6 µM

COc1ccc2c(c1OC)C(=O)O[C@H]2[C@@H]1c2cc3c(cc2CCN1C)OCO3
not listed: [1]
inactive: all other assays above

N#CC(C#N)=C(C#N)C#N
not listed: [1]
inactive: all other assays above

[Cl-].[Cl-].[Hg+2]
active: [1] 54.2 µM and 27.3 µM | [2] 4.83 µM and 2.43 µM | [3] 5.42 µM and 2.17 µM | [4] 24.4 µM and 54.9 µM | [5] 54.7 µM and 54.9 µM
inactive: [6]

NC(=S)c1c(Cl)cccc1Cl
inactive: [1] | [2] | [3] | [4] | [5] | [6]

CCCCNC(=O)OCC#CI
not listed: [1]
inactive: all other assays above

Cc1ncc(C[n+]2csc(CCO)c2C)c(N)n1
not listed: [4] | [9] | [10]
inactive: all other assays above

CC(C)[C@@H](C(=O)O[C@@H](C#N)c1cccc(Oc2ccccc2)c1)c1ccc(Cl)cc1
inactive: [1] | [2] | [4] | [5] | [6]

CCc1ccccc1N
inactive: [1] | [9] | [3] | [4] | [5] | [6]

C=CCc1ccccc1O
not listed: [1]
inactive: all other assays above

C=C(Cl)Cl
not listed: [1] | [7] | [8]
inactive: all other assays above

O=[N+]([O-])O[C@H]1CO[C@H]2[C@@H]1OC[C@H]2O[N+](=O)[O-]
not listed: [2] | [10]
inactive: all other assays above

O=C(O)CCCOc1ccc(Cl)cc1Cl
inactive: [1] | [5]

COc1ccc(C(=O)c2c(C)n(CCN3CCOCC3)c3ccccc23)cc1
not listed: [2] | [3] | [10]
inactive: all other assays above

CC(O)CN1CCN(CC(=O)[O-])CCN(CC(=O)[O-])CCN(CC(=O)[O-])CC1.[Gd+3] (stereo not drawn)
not listed: [4] | [9] | [10]
inactive: all other assays above

C[C@]12CC[C@H]3[C@@H](CCC4=CC(=O)CC[C@@H]43)[C@@H]1CC[C@@H]2OC(=O)CCc1ccccc1
inactive: [1] | [2] | [4] | [5] | [6]
active: [9] 1.5 µM

COC(=O)C1(O)c2ccccc2-c2ccccc21
not listed: [2] | [4] | [10]
inactive: all other assays above

CCC(C)(C)c1ccc(O)c(C(C)(C)CC)c1
active: [2] 60.4 µM and 30.6 µM | [3] 24.3 µM
inactive: [1] | [6] | [7] | [8]

CCCN(CCC)C(=O)Cc1c(-c2ccc(Cl)cc2)nc2ccc(Cl)cn12
active: [10] 10.6 µM
not listed: [1]
inactive: all other assays above

O=C(O)C(F)(F)C(F)(F)C(F)(F)C(F)(F)C(F)(F)C(F)(F)C(F)(F)C(F)(F)F
not listed: [3] | [10]
inactive: all other assays above

CCCCCl
not listed: [2] | [4] | [10]
inactive: all other assays above

CC(C)C1(C)N=C(c2ncccc2C(=O)O)NC1=O (stereo not drawn)
not listed: [2] | [10]
inactive: all other assays above

C#C[C@]1(O)CC[C@H]2[C@@H]3CCC4=CC(=O)CCC4=C3C=C[C@@]21CC
inactive: [1] | [4] | [5] | [7] | [8]

CC(C)(C)NCC(O)c1cc(Cl)c(N)c(C(F)(F)F)c1 (stereo not drawn)
not listed: [1]
inactive: all other assays above

CCCCC1C(=O)NC(=O)N(C2CCCCC2)C1=O (stereo not drawn)
inactive: [2] | [3] | [4] | [5] | [6]
